CHT allo act: human CHT allosteric activation | Q9GZV3 | CHT-expressing cells, membrane potential dye, choline EC20; stronger effect = higher value; LV-AA mutant CHT in HEK293 cells | B-score at 10 µM | actives 0.49% (n = 310,000);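 active means initial fluorescence not abnormally high and integrated response B-score, plate-corrected, over 3 SD above library mean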
Target sequence (Q9GZV3 whole entry, looked up): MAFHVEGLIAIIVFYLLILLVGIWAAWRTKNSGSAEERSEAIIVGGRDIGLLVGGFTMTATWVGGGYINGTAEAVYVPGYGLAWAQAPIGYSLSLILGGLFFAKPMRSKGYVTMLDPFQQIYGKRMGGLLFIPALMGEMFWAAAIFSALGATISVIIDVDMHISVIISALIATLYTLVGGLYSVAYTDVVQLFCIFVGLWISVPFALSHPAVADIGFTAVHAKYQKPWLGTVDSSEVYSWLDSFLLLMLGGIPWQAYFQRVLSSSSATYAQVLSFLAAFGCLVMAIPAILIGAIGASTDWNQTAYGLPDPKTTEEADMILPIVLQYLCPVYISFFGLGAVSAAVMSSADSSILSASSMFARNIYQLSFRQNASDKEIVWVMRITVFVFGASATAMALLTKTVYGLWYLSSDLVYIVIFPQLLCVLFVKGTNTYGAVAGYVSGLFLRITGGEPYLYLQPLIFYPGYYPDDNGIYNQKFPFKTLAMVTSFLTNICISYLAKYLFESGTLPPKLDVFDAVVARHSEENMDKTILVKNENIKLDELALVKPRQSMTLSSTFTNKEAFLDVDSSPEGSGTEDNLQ
CHT inh: inhibits the human high affinity choline transporter. B-score at 10 µM. AID 488975. actives 0.86% (n = 310,000). CHT-expressing cells, membrane potential dye, choline response; stronger effect = lower value. Q9GZV3;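 active means B-score over 3 SD under the library average, and starting fluorescence ratio not unusually high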;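 further: choline stimulus applied at its EC90 after an EC20 pre-addition; B-score computed on integrated fluorescence ratio after choline addition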
Platelet DG rel: platelet dense granule release activity. human platelet-rich plasma, SFLLRN dense granule ATP release, luminescence. inhibition, %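 (compounds screened at 7.5 µM in platelet-rich plasma)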. actives 0.22% (n = 300,000). AID 1663;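 active means mean replicate score, as percent of positive control, at or above 50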
AI-2 QS mod: modulates the Vibrio harveyi AI-2 quorum sensing system. activity change, % at 7.5 µM. actives 0.4% (n = 300,000). AID 2094. Vibrio harveyi JMH597 AI-2 luminescence/OD600 ratio, 9 h; stronger effect = lower value; strain lacks LuxN and CqsS sensors; 0 = neutral-control median; in the data active means activity change below about -75%, passing the limit was not always enough;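 further: luminescence divided by OD600 gain over 9 h not by final OD600 alone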
HIF activator: HIF pathway transcriptional activation | activation, % at 7.5 µM (by protocol) | U2OS HRE-luciferase reporter, luminescence; normalized: DMSO 0%, desferrioxamine 100% | actives 0.32% (n = 300,000) | AID 1910;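 active means mean activation of at least 10% of the iron chelator positive control signal, with at least half of replicates also reaching 10%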
VLA-4 inh: inhibition in a human VLA-4 binding assay; inhibition, % (about 7 µM as worked out from the volumes in the protocol); actives 0.2% (n = 330,000); VLA-4 expressing cells, ligand binding flow cytometry; AID 2557; in the data active means inhibition above about 50%
CHT block conf: confirmation of human choline transporter CHT inhibitors; shares compounds with CHT inh; CHT activity remaining % of control (stronger effect = lower value), % at 10 µM; AID 493221; actives 70% (n = 2,400); CHT-expressing cells, choline membrane potential dye; LV-to-AA substituted CHT, HEK293 cells;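 active means choline transporter activity left, mean of duplicates at 10 µM, below buffer-only control mean minus 3 SD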;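 further: depolarization triggered by choline at its EC90 following an EC20 pre-addition; 0% = hemicholinium-3 full block and 100% = buffer-only control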
HEK293 MPD ctr: activity in parental HEK293 cells lacking CHT; membrane potential dye, choline response; active = decrease or increase beyond buffer ±3SD; membrane potential ratio readout (active if shifted either direction beyond buffer ±3SD; no single direction) at 10 µM; shares compounds with CHT inh; actives 4% (n = 2,400);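 further: parental cells lack the transporter so any hit is non-specific; ratio is peak minus trough fluorescence over baseline after EC90 choline challenge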
Starred values were filed as active, the others as inactive; i = inactive; / = no result given; ! = not confirmed by another sample. Compounds with a hit are over-represented: about 2.2% of the library has one in this group of screens.

SMILES | CHT allo act | CHT inh | Platelet DG rel | AI-2 QS mod | HIF activator | VLA-4 inh | CHT block conf | HEK293 MPD ctr
CC(=O)NC(CC(=O)NCCN1C(=O)S/C(=C\c2ccccc2)C1=O)c1ccccc1 (stereo not drawn) | i | -5.66* | 0.2 | 8.7 | -0.1 | -2.1 | 57.2%* | i
CC(C)OP(=O)(OC(C)C)/C(C=O)=N\Nc1ccc([N+](=O)[O-])cc1 | i | -8.43* | -3.5 | 25.6 | 0.0 | -1.3 | i | i
CCc1c(C)nc2ncnn2c1NCCc1ccccc1 | i | -5.17* | 0.6 | -1.4 | -0.1 | 1.0 | 46.6%* | i
COc1ccc2c(c1)c(C(O)CN1CCC(Cc3ccccc3)CC1)c(C)n2C (stereo not drawn) | i | -10.7* | 5.9 | 41.0 | 1.8 | 5.0 | 21.9%* | i
O=C1CSC(=S)N1/N=C/c1c(F)cccc1F | i | -5.58* | -0.8 | 9.3 | -0.6 | 0.3 | 70.9%* | i
S=C(Nc1ccc(Cc2ccncc2)cc1)Nc1cccc(Cl)c1 | i | -6.6* | 8.6 | -7.5 | 0.7 | -3.8 | i | i
COc1ccc(Cl)cc1NC(=O)c1cc(C)no1 | i | i | 0.0 | 2.5 | 1.5 | -34.7 | / | /
COC(=O)c1nc2ccc(N3CCOCC3)cc2c(C)c1C(=O)OC | i | -5.66* | / | 13.0 | / | 9.1 | i | i
CC(C)n1c(O)c(N=NC(=O)CNC(=O)Cc2ccc(Cl)cc2)c2ccccc21 | i | -8.01* | 4.0 | 13.6 | 0.2 | -11.5 | 35.5%* | i
CC(C)(C)OC(=O)COc1cc(O)c2c(=O)cc(-c3ccccc3)oc2c1 | i | i | 1.8 | 10.8 | 0.3 | 7.0 | / | /
COc1ccc(C(=O)OCc2nc(N)nc(Nc3ccccc3C)n2)cc1OC | i | i | -0.7 | 5.7 | 0.1 | 7.6 | / | /
CCc1nnc(NC(=O)CCC(=O)N2CCN(Cc3ccc(F)cc3)CC2)s1 | i | i | 17.2 | -2.5 | 0.0 | 6.3 | / | /
Cc1cc(=O)n2nc(N3CCCC(C(=O)Nc4ccc(C)c(C)c4)C3)sc2n1 (stereo not drawn) | i | i | -0.4 | 18.0 | 0.0 | 4.3 | / | /
CCc1c(C)nc2ncnn2c1NCCc1ccc(Cl)cc1 | i | -5.19* | -1.4 | 17.9 | -1.5 | 1.3 | 63.0%* | i
COc1ccc(C(=O)N2CCCCCC2)cc1OC1CCN(C(C)C)CC1 | i | -5* | 3.0 | 26.0 | 0.0 | 8.6 | 44.8%* | i
N#Cc1cc(N2CCCCC2)c([N+](=O)[O-])cc1C#N | i | i | -8.7 | 2.9 | -0.1 | 23.9 | / | /
Cc1ccc(CNC(=O)CSc2nc(=O)n3cccc(C)c3n2)cc1 | i | i | 16.7 | 12.1 | 0.0 | -0.3 | / | /
CC(=O)N/N=C/c1c(C)[nH]n(-c2ccccc2)c1=O | i | -5.83* | -6.8 | 10.8 | -0.1 | 16.2 | i | i
S=c1nc(-c2ccco2)[nH][nH]1 | i | -5.37* | 4.7 | 37.6 | -0.2 | -4.0 | 47.8%* | i
O=C(COC(=O)C1=NN(c2ccccc2)C(=O)CC1)NCc1ccccc1Cl | / | / | / | / | / | 6.4 | / | /
Cc1cc(C)c(NC(=O)CCCCCNC2CCCCC2)c(C)c1 | i | -5.23* | -2.1 | 6.9 | 0.0 | 6.2 | 7.1%* | i
CCN(CC)c1ccc(CNc2nc3ccccc3n2CCN2CCCCC2)cc1 | i | i | 8.2 | 30.8 | -0.5 | 0.6 | / | /
CCOC(=O)c1c(C)nc(C)c(C(=O)OCC)c1-c1ccco1 | i | i | -8.4 | 21.5 | -0.4 | -4.5 | / | /
CCOc1ccc(Nc2nc(N)nc(CCl)n2)cc1 | i | i | 21.6 | 11.6 | 3.2 | 13.4 | / | /
CNCc1c(OCc2ccc(F)cc2)ccc2ccccc12 | i | -7.93* | 5.0 | 11.8 | -0.3 | 4.1 | 41.0%* | -13.3*
SMILES | CHT allo act | CHT inh | Platelet DG rel | AI-2 QS mod | HIF activator | VLA-4 inh | CHT block conf | HEK293 MPD ctr
CC1(C)CC2CC(C)(CN2c2ncnc3ccccc23)C1 (stereo not drawn) | i | -5.12* | -1.5 | 5.2 | -0.2 | 19.7 | 47.7%* | i
COc1ccc(/C=C2\C(=O)ON=C2c2ccccc2)cc1 | i | i | 4.4 | 26.2 | 3.1 | 4.4 | / | /
N#C/C(=C(/O)CCl)c1nc(-c2ccccc2)cs1 | i | -8.41* | -1.1 | 23.7 | 0.7 | -30.9 | -31.8%* | i
O=C(COC(=O)Cc1ccsc1)Nc1ccc(F)cc1Cl | / | / | / | / | / | 8.9 | / | /
COc1ccc(Cl)cc1N(CC(=O)N1CCC(C)CC1)S(C)(=O)=O | i | i | -1.0 | 8.3 | -0.5 | 9.0 | / | /
O=C1CC(c2ccco2)CC(O)=C1C=Nc1ccccc1-c1ccccc1 (stereo not drawn) | i | -5.6* | 0.1 | 41.7 | -0.3 | 3.4 | i | i
CN(/N=C/c1ccc([N+](=O)[O-])o1)c1ccccc1 | i | -5.75* | -1.1 | 24.0 | 0.7 | -1.3 | 50.4%* | i
COC(=O)c1c(NC(=S)NN2CCN(C)CC2)sc2c1CCC(C)C2 (stereo not drawn) | i | i | 6.2 | 25.9 | -0.1 | 40.4 | / | /
CCOc1ccc(S(=O)(=O)NCc2ccccc2Cl)cc1C(N)=O | i | i | -14.2 | 9.7 | 0.0 | 14.5 | / | /
Cc1nc(SCC(=O)NCC2CCCO2)c2c3c(sc2n1)CCCC3 (stereo not drawn) | i | i | 1.8 | / | -0.5 | 1.3 | / | /
O=C(CSc1ncnc2scc(-c3ccccc3)c12)NC1CCS(=O)(=O)C1 (stereo not drawn) | i | -6.16* | 3.9 | 9.0 | 0.1 | -3.4 | i | i
Cc1ccc(S(=O)(=O)NC(=O)C2CCCCC2)cc1 | / | / | / | / | / | 1.2 | / | /
COc1ccc(-c2cc(=O)c3cc(O)ccc3o2)cc1 | i | -7.28* | 12.6 | 6.4 | 2.8 | -12.4 | 41.1%* | i
Cc1ccc(OCC(O)CNC2CCCC2)c(C)c1 (stereo not drawn) | i | i | -3.2 | 12.1 | 0.0 | 7.3 | / | /
O=C(CSc1nnc2ccc(-c3cccnc3)nn12)Nc1ccccc1 | i | i | -1.5 | 24.4 | 1.0 | -2.0 | / | /
COc1ccc(C(=O)N(C)Cc2ccc(C)o2)cc1OC1CCN(C(C)C)CC1 | i | -6.33* | -11.1 | 11.3 | -0.3 | 6.3 | 29.6%* | i

Bioassay records as filed in PubChem.
